Results on eight molecules are retold here after ChEMBL document CHEMBL3988442, “University of Dundee, Small-Polar-MMV Screening Library” (2021).

For some of these results: Potency and affinity values are given separately.

Set-up in all cases: scale not given: direction of the effect not stated beside the values
Assay [1] concerns the target Protein translocase subunit SecA (Escherichia coli (strain K12)) (UniProt P10408). Nature of the assay: Assay to Identify E. coli SecA ATPase Inhibitors. The class given is functional. The settings on record: 30 µM.
The target in assay [2] is T1, Ubiquitin-activating enzyme e1, putative (Leishmania donovani (strain BPK282A1)) (UniProt E9BSI1).
T1 sequence (whole entry): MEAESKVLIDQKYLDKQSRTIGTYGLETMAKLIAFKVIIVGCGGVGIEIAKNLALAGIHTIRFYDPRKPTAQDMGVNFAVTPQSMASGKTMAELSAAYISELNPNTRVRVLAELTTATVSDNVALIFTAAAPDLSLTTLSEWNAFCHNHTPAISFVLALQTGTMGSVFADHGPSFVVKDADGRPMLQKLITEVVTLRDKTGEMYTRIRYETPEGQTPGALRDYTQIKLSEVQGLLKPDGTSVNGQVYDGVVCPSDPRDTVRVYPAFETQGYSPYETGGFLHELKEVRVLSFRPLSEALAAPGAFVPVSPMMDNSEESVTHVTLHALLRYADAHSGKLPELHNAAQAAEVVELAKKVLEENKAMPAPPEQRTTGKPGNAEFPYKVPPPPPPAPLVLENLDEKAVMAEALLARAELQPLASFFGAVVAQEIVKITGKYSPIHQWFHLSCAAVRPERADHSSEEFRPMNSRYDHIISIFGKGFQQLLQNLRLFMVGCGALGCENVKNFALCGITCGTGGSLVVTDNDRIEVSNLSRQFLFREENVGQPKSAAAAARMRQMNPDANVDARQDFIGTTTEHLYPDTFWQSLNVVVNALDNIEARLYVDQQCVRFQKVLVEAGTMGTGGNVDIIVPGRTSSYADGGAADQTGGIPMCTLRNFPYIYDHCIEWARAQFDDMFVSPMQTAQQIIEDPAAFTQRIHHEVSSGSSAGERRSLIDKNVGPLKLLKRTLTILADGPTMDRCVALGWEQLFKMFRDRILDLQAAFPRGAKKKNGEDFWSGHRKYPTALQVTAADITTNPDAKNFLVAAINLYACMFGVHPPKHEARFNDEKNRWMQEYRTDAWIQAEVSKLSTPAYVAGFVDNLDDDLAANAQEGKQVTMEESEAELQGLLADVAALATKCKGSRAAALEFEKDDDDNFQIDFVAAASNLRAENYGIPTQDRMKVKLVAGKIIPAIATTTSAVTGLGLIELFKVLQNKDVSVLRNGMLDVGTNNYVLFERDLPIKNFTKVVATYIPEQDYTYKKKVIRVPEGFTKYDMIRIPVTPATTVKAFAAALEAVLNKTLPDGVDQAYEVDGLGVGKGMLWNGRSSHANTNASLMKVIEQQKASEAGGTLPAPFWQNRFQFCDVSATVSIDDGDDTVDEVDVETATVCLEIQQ
Description: Leishmania donovani Ubiquitin Activating Enzyme (LdE1). The class given is functional. The settings on record: 30 µM.

The target of assay [3] is AMP-activated protein kinase, AMPK (Homo sapiens) (UniProt P54646+O43741+P54619+Q9UGJ0+Q9Y478+Q13131+Q9UGI9). Nature of the assay: AMP-dependent Kinase enzyme assay. An in vitro enzyme assay that detects ADP turnover that is directly proportional to AMPK activity. This uses naive AMPK that is activated during the assay with MK-8722. The class given is functional. The settings on record: 30 µM.

For assay [4], the target named is Sialic acid-binding Ig-like lectin 9 (Homo sapiens) (UniProt Q9Y336). Nature of the assay: Hs-Siglec9 ALPHAscreen SOP 20170721. The settings on record: 10 µM. (In general: In Alpha technology, singlet oxygen from a donor bead excites a nearby acceptor bead.)
The next assay concerns Trypanosoma cruzi. Description: Trypanosoma cruzi phosphomannomutase and mannose-1-phosphate guanylyltransferase assay. The class given is functional. The settings on record: 10 µM.
Assay [5] has as its target T2, Arginase-2, mitochondrial (Homo sapiens) (UniProt P78540).
T2 sequence (whole entry): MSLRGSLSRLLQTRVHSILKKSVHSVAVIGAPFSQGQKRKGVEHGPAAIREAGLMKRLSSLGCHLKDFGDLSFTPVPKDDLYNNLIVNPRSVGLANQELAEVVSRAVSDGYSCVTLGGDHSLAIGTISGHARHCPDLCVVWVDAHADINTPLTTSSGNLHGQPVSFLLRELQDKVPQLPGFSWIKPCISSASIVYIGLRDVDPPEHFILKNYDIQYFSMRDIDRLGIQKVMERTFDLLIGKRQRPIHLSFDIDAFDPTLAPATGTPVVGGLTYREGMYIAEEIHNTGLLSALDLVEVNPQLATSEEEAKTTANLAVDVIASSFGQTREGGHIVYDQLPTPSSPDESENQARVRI
Nature of the assay: in vitro enzyme assay to detect the production of urea directly proportional to the activity of Arginase II. Further: in the data most compounds retested in dose-response had high values. The class given is functional. The note with it: 33.3 µM.

Assay [6] deals with T3, Proteasome subunit beta (Trypanosoma cruzi) (UniProt O96673).
T3 sequence (whole entry): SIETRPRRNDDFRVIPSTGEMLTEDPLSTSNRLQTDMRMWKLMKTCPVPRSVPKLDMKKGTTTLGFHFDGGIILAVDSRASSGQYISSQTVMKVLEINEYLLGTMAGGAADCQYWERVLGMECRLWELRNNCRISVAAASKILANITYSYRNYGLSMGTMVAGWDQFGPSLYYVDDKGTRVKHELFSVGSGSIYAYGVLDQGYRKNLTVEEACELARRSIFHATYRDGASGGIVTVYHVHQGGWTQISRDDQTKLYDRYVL
Description: Trypanosoma cruzi proteasome chymotrypsin-like activity (TcProtChymo) assay. Further: in the data most compounds retested in dose-response had high values. The class given is functional. The note with it: 9.37 µM.

For the next assay, the species on record is Homo sapiens. Description: To identify inhibition of the IFN signalling (Jak-Stat) pathway via expression of an eGFP reporter gene under the control of an IFN-stimulated response element (ISRE) containing MxA promoter. The class given is functional. The note with it: 30 µM. For orientation: In a reporter assay the amount or activity of a reporter protein is the signal.

Assay [7] has as its target T4, Tyrosyl-tRNA synthetase, putative (Trypanosoma cruzi (strain CL Brener)) (UniProt Q4DSP6).
T4 sequence (whole entry): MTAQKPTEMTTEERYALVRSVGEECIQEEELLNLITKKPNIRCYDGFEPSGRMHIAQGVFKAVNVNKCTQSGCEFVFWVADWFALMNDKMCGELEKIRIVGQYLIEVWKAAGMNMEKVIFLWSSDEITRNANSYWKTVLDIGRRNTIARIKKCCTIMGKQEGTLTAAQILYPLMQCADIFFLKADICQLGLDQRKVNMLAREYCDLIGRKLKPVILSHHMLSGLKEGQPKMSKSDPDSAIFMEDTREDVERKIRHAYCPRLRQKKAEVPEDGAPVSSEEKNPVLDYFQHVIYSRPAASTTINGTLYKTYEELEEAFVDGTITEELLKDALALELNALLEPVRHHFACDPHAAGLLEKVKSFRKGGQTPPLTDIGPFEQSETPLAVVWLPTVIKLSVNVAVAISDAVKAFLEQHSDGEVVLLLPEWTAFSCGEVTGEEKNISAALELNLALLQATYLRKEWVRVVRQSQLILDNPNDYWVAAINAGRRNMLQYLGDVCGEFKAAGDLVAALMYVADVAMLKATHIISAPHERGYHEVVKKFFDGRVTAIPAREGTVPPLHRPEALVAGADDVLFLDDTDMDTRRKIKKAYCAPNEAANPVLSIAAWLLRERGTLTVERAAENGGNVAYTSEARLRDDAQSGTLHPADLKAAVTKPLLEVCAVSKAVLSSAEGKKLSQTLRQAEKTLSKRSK
Description: Trypanosoma cruzi tyrosyl tRNA synthetase (TcYRS) _High Tyrosine SOP. Further: in the data most compounds retested in dose-response had high values. The class given is functional. The note with it: 30 µM.

In assay [8] the target is T4, Tyrosyl-tRNA synthetase, putative (Trypanosoma cruzi (strain CL Brener)). Nature of the assay: Trypanosoma cruzi tyrosyl tRNA synthetase (TcYRS) SOP. The class given is functional. The note with it: 30 µM.
The target in assay [9] is Chromo domain-containing protein 1 (Saccharomyces cerevisiae (strain ATCC 204508 / S288c) (Baker's yeast)) (UniProt P32657). Nature of the assay: ScCHD-1 Enzyme Inhibition Assay. Further: in the data most compounds retested in dose-response had high values. The class given is functional. The note with it: 30 µM.
Chromo domain-containing protein 1 (Saccharomyces cerevisiae (strain ATCC 204508 / S288c) (Baker's yeast)), sequence (P32657 whole entry, the tested form may be a part): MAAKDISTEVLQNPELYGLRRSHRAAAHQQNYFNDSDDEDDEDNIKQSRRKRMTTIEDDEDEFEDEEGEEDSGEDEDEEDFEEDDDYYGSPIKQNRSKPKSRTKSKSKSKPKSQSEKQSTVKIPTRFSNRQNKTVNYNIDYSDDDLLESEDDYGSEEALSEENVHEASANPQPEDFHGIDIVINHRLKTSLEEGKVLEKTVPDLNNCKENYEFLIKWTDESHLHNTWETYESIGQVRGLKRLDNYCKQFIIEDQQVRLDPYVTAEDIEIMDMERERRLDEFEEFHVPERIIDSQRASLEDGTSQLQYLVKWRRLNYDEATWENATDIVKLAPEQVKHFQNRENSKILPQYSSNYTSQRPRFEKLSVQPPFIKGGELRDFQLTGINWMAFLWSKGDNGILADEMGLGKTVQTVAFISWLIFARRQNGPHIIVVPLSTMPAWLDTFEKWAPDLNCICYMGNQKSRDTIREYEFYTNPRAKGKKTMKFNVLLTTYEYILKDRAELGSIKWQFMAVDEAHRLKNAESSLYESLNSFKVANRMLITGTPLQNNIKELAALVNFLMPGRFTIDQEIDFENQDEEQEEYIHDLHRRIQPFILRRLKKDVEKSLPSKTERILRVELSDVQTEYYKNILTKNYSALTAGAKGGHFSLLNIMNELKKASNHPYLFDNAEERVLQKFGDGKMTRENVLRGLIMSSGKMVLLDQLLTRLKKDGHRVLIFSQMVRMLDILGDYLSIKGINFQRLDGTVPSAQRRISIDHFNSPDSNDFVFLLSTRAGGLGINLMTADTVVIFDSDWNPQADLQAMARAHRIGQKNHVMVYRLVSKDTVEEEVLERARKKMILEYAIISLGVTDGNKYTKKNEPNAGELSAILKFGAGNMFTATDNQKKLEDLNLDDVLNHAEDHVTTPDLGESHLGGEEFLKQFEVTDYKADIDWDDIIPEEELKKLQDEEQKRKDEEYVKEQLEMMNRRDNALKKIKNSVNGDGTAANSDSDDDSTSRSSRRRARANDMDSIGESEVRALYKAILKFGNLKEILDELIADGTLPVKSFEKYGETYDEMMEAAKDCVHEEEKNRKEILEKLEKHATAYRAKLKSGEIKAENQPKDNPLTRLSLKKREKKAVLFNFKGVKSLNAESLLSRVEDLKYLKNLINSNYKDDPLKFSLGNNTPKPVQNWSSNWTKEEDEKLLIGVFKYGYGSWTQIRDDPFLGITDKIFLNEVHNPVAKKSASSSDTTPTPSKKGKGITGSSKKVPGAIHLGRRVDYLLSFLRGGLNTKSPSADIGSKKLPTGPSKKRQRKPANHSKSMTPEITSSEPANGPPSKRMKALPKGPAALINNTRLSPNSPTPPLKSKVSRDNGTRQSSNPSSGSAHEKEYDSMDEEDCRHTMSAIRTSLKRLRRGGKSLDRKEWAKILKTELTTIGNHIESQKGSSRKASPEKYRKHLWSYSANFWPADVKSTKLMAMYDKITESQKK

Sialic acid-binding Ig-like lectin 9 (Homo sapiens), sequence (Q9Y336 whole entry): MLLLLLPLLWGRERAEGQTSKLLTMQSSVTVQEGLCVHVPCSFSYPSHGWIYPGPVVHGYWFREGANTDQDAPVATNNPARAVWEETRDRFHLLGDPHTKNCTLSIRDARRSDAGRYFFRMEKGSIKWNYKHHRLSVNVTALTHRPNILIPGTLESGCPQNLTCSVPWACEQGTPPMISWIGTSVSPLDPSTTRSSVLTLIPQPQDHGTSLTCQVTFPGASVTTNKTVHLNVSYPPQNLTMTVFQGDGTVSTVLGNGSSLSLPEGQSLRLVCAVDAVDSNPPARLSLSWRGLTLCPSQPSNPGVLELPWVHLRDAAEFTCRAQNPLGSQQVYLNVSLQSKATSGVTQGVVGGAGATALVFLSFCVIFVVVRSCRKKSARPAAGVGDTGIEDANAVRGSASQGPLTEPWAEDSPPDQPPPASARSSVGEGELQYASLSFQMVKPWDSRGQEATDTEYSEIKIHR
Protein translocase subunit SecA (Escherichia coli (strain K12)), sequence (P10408 whole entry): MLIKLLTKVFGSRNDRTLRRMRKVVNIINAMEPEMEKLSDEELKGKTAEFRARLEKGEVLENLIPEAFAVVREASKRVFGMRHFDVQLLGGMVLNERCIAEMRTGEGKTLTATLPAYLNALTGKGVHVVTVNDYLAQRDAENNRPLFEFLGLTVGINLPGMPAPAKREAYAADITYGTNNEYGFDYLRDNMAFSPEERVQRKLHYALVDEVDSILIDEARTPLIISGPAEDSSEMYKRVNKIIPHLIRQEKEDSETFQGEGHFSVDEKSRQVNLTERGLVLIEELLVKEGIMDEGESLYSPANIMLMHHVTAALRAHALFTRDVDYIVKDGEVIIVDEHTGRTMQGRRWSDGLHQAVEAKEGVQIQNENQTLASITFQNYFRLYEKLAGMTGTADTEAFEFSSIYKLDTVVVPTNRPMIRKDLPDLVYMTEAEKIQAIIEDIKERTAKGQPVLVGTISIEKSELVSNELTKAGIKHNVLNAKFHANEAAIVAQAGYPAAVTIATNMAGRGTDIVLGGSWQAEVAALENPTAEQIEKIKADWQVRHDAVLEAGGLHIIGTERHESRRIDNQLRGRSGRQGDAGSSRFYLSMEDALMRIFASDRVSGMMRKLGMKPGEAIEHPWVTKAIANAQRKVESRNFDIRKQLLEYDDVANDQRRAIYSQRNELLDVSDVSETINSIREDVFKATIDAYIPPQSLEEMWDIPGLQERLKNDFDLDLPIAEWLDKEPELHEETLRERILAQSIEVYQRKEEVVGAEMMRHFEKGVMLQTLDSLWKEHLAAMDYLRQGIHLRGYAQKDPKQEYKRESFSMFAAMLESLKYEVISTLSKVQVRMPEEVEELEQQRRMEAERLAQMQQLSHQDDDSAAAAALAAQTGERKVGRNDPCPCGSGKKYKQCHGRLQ

Turning to `O=C(NCCN1CCCCCC1=O)c1n[nH]c(=O)c2ccccc12`, the Percent Effect in assay [1] is -2.33%; in assay [2], 15.6%; in assay [3] it was 17.8%; in [4], -3.89%; in the assay with Trypanosoma cruzi, -11.1%; in assay [5], 2.13%. Besides, the Percent Effect was 6.42% in assay [6]; 27.5% in the assay listed under Homo sapiens; -6.8% in assay [7]; 9.76% in assay [8]; -3% in [9].

On to `CCc1ccc(NS(=O)(=O)CC2=NC(=O)n3cccc3C2=O)cc1`, for which the Percent Effect in assay [1] is 1.25%; in assay [2] it was -17.3%; in assay [3], 11.5%; in assay [4] it was 5.52%; with Trypanosoma cruzi, -0.786%; in [5] it was -7.57%. Also, the Percent Effect was 6.1% in assay [6]; 0.554% in the assay filed under Homo sapiens; -8.47% in [7]; -12.8% in [8]; 3.49% in [9].

For `O=S(=O)(Cc1ccccc1)N1CCCn2cnc(CN3CCCC3)c2C1`, the Percent Effect in assay [1] is -3.85%; in assay [2], 8%; in assay [3] it was 20.1%; in [4], -0.361%; with Trypanosoma cruzi it was -4.44%; in assay [5] it was -57.5%. For the same molecule, the Percent Effect is 5.3% in assay [6]; -10% in the assay listed under Homo sapiens; 6.25% in assay [7]; -7.5% in assay [8]; -6.67% in assay [9].

On to `CN(Cc1ccc(C#N)cc1)Cc1noc(C(C)(C)C)n1`, for which the Percent Effect in assay [1] is -3.57%; in assay [2], 0%; in [3], -1.73%; in assay [4], 0.255%; with Trypanosoma cruzi it was -0.885%; in assay [5] it was 2.76%. The Percent Effect is 3% in [6]; 8.86% in the assay filed under Homo sapiens; -1.07% in assay [7]; -1.24% in assay [8]; 2.69% in [9].

Turning to `N#Cc1ccc(C2CC(=O)Nc3c2cnn3C2CCCC2)cc1` (stereo not drawn), the Percent Effect is -3.53% in assay [1]; 13.3% in assay [2]; 0.53% in assay [3]; 17.4% in assay [4]; 4.77% in the assay with Trypanosoma cruzi; 19.3% in [5]. Besides, the Percent Effect is 3.66% in assay [6]; 6.86% in the assay listed under Homo sapiens; 1.64% in assay [7]; 8.64% in [8]; -14.9% in assay [9].

Take `Cc1cc(C(=O)N[C@@H]2CCNC[C@H]2O)ccc1Cl`: the Percent Effect was -1.58% in assay [1]; 5.41% in assay [2]; 1.58% in [3]; 10.1% in assay [4]; 6.56% in the assay on Trypanosoma cruzi; -1.91% in assay [5]. The Percent Effect in [6] is 11.4%; in the assay filed under Homo sapiens it was -9.87%; in [7], 6.88%; in assay [8], 4.88%; in assay [9], -2.88%.

As for `COc1ccc2c(ccn2CCC(=O)O)c1`, the Percent Effect in assay [1] was -6.14%; in [2], 4%; in assay [3], -3.9%; in assay [4] it was -8.49%; in the assay on Trypanosoma cruzi, -8.45%; in assay [5] it was -7.22%. Further, the Percent Effect in assay [6] is 6.1%; in the assay filed under Homo sapiens, 21.8%; in [7], 3.17%; in assay [8], -5.13%; in [9], -7.85%.

Regarding `CN1CCN(C(=O)c2cnc3c(cnn3C3CCCC3)c2)CC1`, the Percent Effect was -5.03% in [1]; 12.7% in [2]; -2.67% in assay [3]; -0.596% in [4]; 8.78% with Trypanosoma cruzi; 5.7% in assay [5]. Further, the Percent Effect in assay [6] is 1.72%; in the assay listed under Homo sapiens it was -7.07%; in assay [7], 5.42%; in assay [8], 16.5%; in assay [9], -5.9%.
